Source: PubChem BioAssay
Only some compounds are listed: those with a hit (about 2.4% of all), similar ones and a draw of the others.
D2 PAM-1: human D2 receptor positive allosteric modulation; P14416; DiscoveRx D2 beta-arrestin cells, luminescence, 90 min; 100% = 57 uM dopamine signal; potentiation, % (concentration not given with the values); 0.23% of 360,000 active; AID 624464; in the data active means potentiation above about 50%; inconclusive means mostly about 30% to 49%
Target sequence (P14416 whole entry, looked up): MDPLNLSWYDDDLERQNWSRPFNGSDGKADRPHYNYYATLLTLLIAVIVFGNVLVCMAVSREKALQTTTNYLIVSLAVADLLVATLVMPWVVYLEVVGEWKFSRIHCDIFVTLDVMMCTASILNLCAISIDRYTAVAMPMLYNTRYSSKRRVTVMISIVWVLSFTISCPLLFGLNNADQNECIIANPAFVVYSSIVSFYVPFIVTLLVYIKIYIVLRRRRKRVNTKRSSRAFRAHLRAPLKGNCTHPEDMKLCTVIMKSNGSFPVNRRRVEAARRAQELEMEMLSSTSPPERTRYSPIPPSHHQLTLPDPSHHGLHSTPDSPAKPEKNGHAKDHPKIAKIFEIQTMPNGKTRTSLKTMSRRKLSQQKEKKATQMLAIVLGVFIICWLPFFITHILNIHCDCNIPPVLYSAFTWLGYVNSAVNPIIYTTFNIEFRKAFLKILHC
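PathHunter beta-arrestin assay in DiscoveRx D2 cells. Compounds were added with an EC20 of dopamine (50 nM final) for 90 min at 37 deg C. Luminescence was read 1 h after detection reagent, with 57 uM dopamine as the EC100 control.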
D2 antagonist: D2 dopamine receptor (human) antagonism. P14416. HEK293 TREx D2 cells, calcium flux, dopamine EC80. inhibition, % at 10 µM. 2% of 340,000 active. AID 485344; in the data active means inhibition above about 30%; inactive means below that, where a call was filed; further: 0% is about no effect
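Compounds are added to dye-loaded, induced HEK293 T-REx cells coupled to calcium release via D2; after a 3 min kinetic read an EC80 dopamine stimulus is given and fluorescence is recorded for 3 more min.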
D2 ag-1: agonists of human D2 dopamine receptor (beta-arrestin) | P14416 | DiscoveRx PathHunter D2 beta-arrestin, luminescence, 90 min; 100% = 57 uM dopamine signal | activation, % (no concentration beside the values) | 0.084% of 360,000 active | AID 624465; in the data active means activation above about 40%; inconclusive means between about 15% and that limit
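Agonist mode: compounds alone added to overnight-plated D2 PathHunter cells for 90 min at 37 C, with 57 uM final dopamine (EC100) defining full response. Beta-arrestin recruitment detected by chemiluminescent reagent, read after 1 h at ambient temperature.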
D2 ag-2: D2 dopamine receptor (human) agonism. HEK293 T-REx D2 cells, calcium flux agonist mode. activation, % at 2 µM. 0.53% of 340,000 active;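 active means activation over 3 SD above normal in the single-dose calcium agonist read, cut at about 30% in these data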; further: 0% is about no effect
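Agonism is scored from calcium flux in a force-coupled, inducible HEK293 cell line expressing D2, read kinetically for 180 s after compound addition against dopamine controls.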
D2 PAM-2: D2 dopamine receptor (human) potentiation; P14416; HEK293 T-REx D2, calcium flux, EC20 dopamine potentiation; potentiation, % at 10 µM; 0.34% of 340,000 active; AID 485347;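 active means potentiation over 3 SD above the plate norm, cut at about 30% in these data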; further: 0% is about no effect
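Using a no-wash calcium dye in inducible, force-coupled HEK293 Trex cells expressing D2, we tracked fluorescence each second for 180 s after compound, then for 180 s after EC20 dopamine to detect augmented signalling.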
D3 ag: D3 receptor agonism confirmed, beta-arrestin readout; shares compounds with D2 ag-2; DiscoveRx D3 beta-arrestin cells, luminescence, 90 min; Potency, µM (titrated, usually from 76.9 µM), for the others: at the highest dose activation, hits mostly activators; 4% of 2,300 active;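 further: potency means the concentration at half of the fitted maximal effect; 100% = dopamine control response; nearly all actives have a fitted effect of over 70% in size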
D2 ag-3: activates human D2 dopamine receptor in D3 counterscreen; shares compounds with D2 ag-2; DiscoveRx PathHunter D2 beta-arrestin, luminescence, 90 min; response scale: percent relative to full dopamine signal; Potency, µM (highest dose often 76.9 µM), for inactives: at the highest dose activation, usual class: activators; 5.9% of 2,300 active; AID 720507; further: potency means the concentration at half of the fitted maximal effect; % of control where 0% means no effect; nearly all actives have a fitted effect of over 70% in size
* hit, by the source's call; u = inconclusive; x = no result given. Unless noted, the call rests on the fitted dose curve; in most records, active means well fitted activation curve with a large enough effect; inconclusive means small, poorly fitted or top-dose-only effect; inactive means flat fitted curve, though single readings scatter.

SMILES	D2 PAM-1	D2 antagonist	D2 ag-1	D2 ag-2	D2 PAM-2	D3 ag	D2 ag-3
CC(C)NS(=O)(=O)c1ccc(OCC(=O)N2CCN(c3cccc(Cl)c3)CC2)cc1	x	x	x	1	15	x	x
CN(C)CCCNc1oc(-c2ccc(Cl)cc2)nc1S(=O)(=O)c1ccccc1	-6	x	-6	x	x	x	x
CC(CCc1ccc(O)cc1)N(C)CCc1ccccc1 (stereo not drawn)	-16	91*	-1	39*	-25	1%	0%
Cc1[nH]nc2c1C1(CCN(Cc3ccccc3)CC1)C(C#N)=C(N)O2	-7	x	6	x	x	-1%	-7%
COC(=O)CCN(C(=O)C12CC3CC(CC(C3)C1)C2)c1ccccn1	u	33*	u	69*	-19	-4%	u
CC(C)C(=O)N1c2ncnn2C2(CCCCC2)[C@@H]2CCCC[C@@H]21	x	x	x	-1	-13	x	x
CC(=O)Nc1ccc(SCCN2CC[C@@H](C)CCC2=O)cc1	-4	-2	-4	0	-5	0%	-4%
Cn1c(C=O)c(C#CC(C)(C)O)c2ccccc21	-14	-7	2	0	4	-4%	-4%
COc1ccc(CCNC(=O)CCn2cccc2)cc1OC	-7	1	1	0	-9	x	x
Cc1ccc(S(=O)(=O)N2CCN(C(=O)CN3CCc4ccccc4C3)CC2)cc1	-12	3	2	15	-18	x	x
CCC(=O)NC(C)C(c1cccs1)N1CCN(Cc2ccccc2)CC1 (stereo not drawn)	-11	2	-4	45*	-15	-12%	4%
COc1ccc(OC)c(NC(=O)CCN2CCN(c3ccccc3)CC2)c1	6	80*	u	87*	-28	u	u
Cc1cc(Cn2nc(-c3ccccc3C)cc2C(=O)O)on1	-8	-1	-2	-1	-6	-8%	-3%
COc1ccc([C@H]2CC(=O)C=C(c3ccc(O)cc3)C2)cc1OC	10	-10	1	14	9	16%	9%
CC(C)CC[n+]1ccccc1/C=C/c1ccc(N(C)C)cc1	-10	5	-2	10	11	10%	17%
O=C(CC1NCCc2ccccc21)Nc1ccc(Oc2ccccc2)cc1 (stereo not drawn)	10	60*	9	68*	-37	-9%	0%
O=C(CN1CCN(c2ccccn2)CC1)Nc1cccc(S(=O)(=O)N2CCOCC2)c1	14	7	4	42*	-15	23%	u
COc1ccc(/C=N/Nc2nnc(C)n2N)cc1OC(C)=O	9	18	0	1	3	u	4%
Cc1oc(-c2ccccc2F)nc1CN1CCC(C(=O)NCc2cccs2)CC1	-2	-6	1	52*	-15	-4%	8%
Fc1ccc2c(c1)Sc1ccc(Cl)cc1CC2N1CCN(CCC2OCCO2)CC1 (stereo not drawn)	-25	x	-8	x	x	x	x
COc1ccc(-n2c(=O)c3c(c4cc(OC)ccc4n3C)n(CC(=O)N3CCCC3)c2=O)cc1	x	x	x	0	6	x	x
c1ccc(CCNCCOc2ccccc2)cc1	-7	48*	14	56*	-25	0%	11%
CCOC(=O)C1CCCN(C(=O)Cn2ncc3c(C)n(Cc4ccccc4Cl)c(C)c3c2=O)C1 (stereo not drawn)	x	x	x	0	8	x	x
CC1CN(C)C(C)C/C1=N/Oc1ccccc1[N+](=O)[O-] (stereo not drawn)	-11	25	7	41*	-19	20%	18%
OC(COc1cccc2ccccc12)CN1CCN(c2ccccc2)CC1 (stereo not drawn)	0	65*	6	56*	-23	u	23%
SMILES	D2 PAM-1	D2 antagonist	D2 ag-1	D2 ag-2	D2 PAM-2	D3 ag	D2 ag-3
COc1ccc(OCC(O)CNC(C)c2ccccc2)cc1 (stereo not drawn)	-5	-10	-1	2	6	x	x
NC(=O)CSc1nc2c(oc3ccccc32)c(=O)n1-c1ccccc1F	x	x	x	0	3	x	x
Cn1c(CC(=O)NNC(=O)c2ccccc2[N+](=O)[O-])nc2ccccc21	-6	-19	-4	2	-10	-4%	0%
COc1ccc(C(=O)N2CCN(S(=O)(=O)c3ccc(Cl)cc3)CC2)cc1OC	-3	0	3	1	6	x	x
COc1cccc(-c2ccc3c(N)c(C(=O)NCc4ccc(Cl)cc4)sc3n2)c1	x	x	x	0	-4	x	x
CC(CCc1ccccc1)NCC(O)c1ccc(O)c(C(N)=O)c1 (stereo not drawn)	-2	67*	3	72*	-27	4%	u
O=C(CSCc1cnn(-c2ccccc2)c1-n1cccc1)NCc1ccc(F)cc1	x	x	x	-1	-23	x	x
COc1cccc(-c2ncc3ccccc3c2CO)c1	-15	0	-1	0	-9	2%	-3%
Cc1cc(Cl)ccc1NC(=O)C1CCCN(c2nnc(C)c3c(C)n(-c4ccccc4)nc23)C1 (stereo not drawn)	x	x	x	-1	9	x	x
COc1cccc(NC(=O)CN(C)C(=O)C(Sc2ccccc2)c2ccccc2)c1 (stereo not drawn)	-13	0	-4	0	-13	-4%	0%
COc1ccc(C(=O)NCC(=O)N/N=C/c2cn[nH]c2-c2ccccc2)cc1	-3	19	10	11	x	-1%	7%
CCn1c(SCc2ccc(F)cc2Cl)nc(=O)c2c(C(=O)OC)cc(C3CC3)nc21	x	x	x	1	-3	x	x
O=C(CSC1=Nc2ccccc2N=C(c2ccc(F)cc2)C1)Nc1cc(F)ccc1F	x	x	x	1	-11	x	x
CCCCCCc1cc2cc(S(=O)(=O)c3ccc(F)c(Cl)c3)c(=O)oc2cc1O	13	8	7	34*	-7	28µM*	u
CN(C)/C=N/c1cc(=O)[nH]c(=O)n1CC1CC1	-7	-9	-1	1	-1	x	x
COc1ccc(CCNC(=O)[C@@H](NC(N)=O)C(C)C)cc1	-21	50*	0	10	-1	x	x
COc1cc(NC(=O)c2c(C)oc3ncnc(N4CCCCC4)c23)cc(OC)c1	x	x	x	0	7	x	x
Cc1ccc(NC(=O)c2nc[nH]c2C(=O)NCCCCCNC(=O)OC(C)(C)C)cc1	6	-3	5	0	-14	12%	-1%
CSc1ccc(CNC(=O)c2ccccc2NC(=O)c2nsc3ccccc23)cc1	x	x	x	1	-7	x	x
CC1(C(=O)NC2CCN(Cc3ccccc3)CC2)CCN1Cc1ccc2ccccc2c1 (stereo not drawn)	-13	x	-6	x	x	x	x
